Results as given in PubChem BioAssay.
Unmarked numbers belong to inactive results. No rule for the calls is given here.

target: Pantothenate synthetase (Mycobacterium tuberculosis (strain ATCC 25618 / H37Rv)) (UniProt P9WIL5); assay: Coupled enzyme confirmation of inhibitors against recombinant Mtb PanC (AID 375); settings: coupled enzyme assay; at 10 µM, hits give high values;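 also: 0% = full reaction with vehicle and 100% = no enzyme background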
Sequence (P9WIL5 whole entry, looked up): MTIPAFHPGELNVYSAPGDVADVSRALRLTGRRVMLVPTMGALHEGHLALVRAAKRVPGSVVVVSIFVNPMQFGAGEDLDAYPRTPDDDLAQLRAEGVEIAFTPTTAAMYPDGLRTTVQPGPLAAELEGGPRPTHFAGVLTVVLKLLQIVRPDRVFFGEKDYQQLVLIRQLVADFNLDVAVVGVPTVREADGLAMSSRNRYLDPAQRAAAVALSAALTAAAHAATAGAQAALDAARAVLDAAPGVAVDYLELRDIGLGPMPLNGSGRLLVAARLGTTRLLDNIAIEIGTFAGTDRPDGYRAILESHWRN

Row | SMILES | inhibition
1 | CC1(C)CC(=O)C(C=NCCO)=C(O)C1 | 0%
2 | O=C(NCc1cccs1)C1CC(=O)N(c2ccccc2)C1 (stereo not given) | 0%
3 | Cc1ccc(-c2noc(COc3ccccc3C)n2)cc1 | 0%
4 | CCN1C(=O)CC(N2CCC(Nc3ccc(F)cc3)CC2)C1=O (stereo not given) | 0%
5 | c1cn2cc(CSC3CCCCC3)nc2s1 | 2%
6 | C=CCn1c(CC#N)nnc1N1CCOCC1 | 0%
7 | CCn1c(SCC(=O)Nc2nccs2)nnc1-c1ccncc1 | 4%
8 | O=C(NC1CCCc2ccccc21)c1ccc(CNc2c(N3CCOCC3)c(=O)c2=O)cc1 (stereo not given) | 0%
9 | COc1ccc(-n2c(COc3ccccc3)nnc2SCc2ccc(C#N)cc2)cc1 | 0%
10 | O=C(NC1CCCCCC1)C1CCCN(S(=O)(=O)c2cccs2)C1 (stereo not given) | 0%
11 | CCN=C1SC(CC(=O)Nc2ccccc2OCC)C(=O)N1CC (stereo not given) | 0%
12 | CCOc1ccc(-c2nnn(CCC(=O)O)n2)cc1OC | 0%
13 | Cc1ccc(N(CC(O)CN2CCCC2)S(=O)(=O)c2ccc(C)cc2)cc1 (stereo not given) | 0%
14 | COc1ccc(N2CCN(C(=O)CSc3ccccc3N)CC2)cc1 | 0%
15 | c1ccc(-n2nnnc2OCCOc2nnnn2-c2ccccc2)cc1 | 3%
16 | COc1ccc(C(=O)Nc2ccc(S(=O)(=O)NC(C)=O)cc2)cc1 | 0%
17 | C[C@H]1C[C@@H]2[C@H]([C@@H](O)C[C@@]3(C)[C@H]2CC[C@]3(O)C(=O)CO)[C@@]2(C)C=CC(=O)C=C12 | 0%
18 | CCc1nnc(NC(=O)CSc2nnc(Cc3ccccc3)n2-c2ccc(OC)cc2)s1 | 7%
19 | Cc1ccc(Nc2cc(C)nc3nnnn23)cc1 | 6%
20 | COc1cccc(C2C(C#N)=C(N)OC3=C2C(=O)CCC3)c1OC(=O)c1ccco1 (stereo not given) | 13%

Row | SMILES | inhibition
21 | Cn1cc(CN2CCc3ccccc3C2)c2ccccc21 | 9%
22 | CS(=O)(=O)N(CC(=O)NCc1ccncc1)Cc1ccc(Cl)cc1 | 0%
23 | COc1ccc(CCNc2oc(COc3ccc(F)cc3)nc2C#N)cc1 | 0%
24 | CCN(CC)c1ccc2cc(NC(=O)CCC(=O)O)c(=O)oc2c1 | 0%
25 | Nc1nnnn1/N=C/c1ccccn1 | 0%
26 | COc1ccc(-c2nnnn2C)cc1S(=O)(=O)NCc1ccccc1 | 1%
27 | Cc1cc(Br)ccc1NC(=O)CCN1C(=O)c2ccncc2C1=O | 0%
28 | CCCCC(=O)NCCNc1nc2c(c(=O)n(C)c(=O)n2C)n1Cc1ccccc1 | 0%
29 | CCn1nnnc1SCC(=O)Nc1nc(-c2cccs2)cs1 | 0%
30 | CC(=O)CCc1c(C)[nH]c2ccccc2c1=O | 1%
31 | Cc1ccc(S(=O)(=O)N2CCCC2C(=O)n2nc(C)cc2C)cc1 (stereo not given) | 0%
32 | CC(=O)c1ccc(-c2nc3ccccc3n2C)o1 | 0%
33 | COC(=O)c1ccc(Oc2nc(NC(C)C)nc(N(C)C)n2)cc1 | 1%
34 | Cc1noc(C)c1CSc1nc2cc(S(=O)(=O)N3CCOCC3)ccc2o1 | 0%
35 | COc1cccc(CN(C)CC(=O)NC(=O)NCc2ccco2)c1 | 0%
36 | O=C(C1CCCN(S(=O)(=O)c2cnc[nH]2)C1)N1CC(=O)N(CCc2ccccc2)C(=O)C1 (stereo not given) | 0%
37 | CSCSC1=C(C#N)C(c2ccc(Cl)cc2)C(C(C)=O)=C(C)N1 (stereo not given) | 0%
38 | CCOC(=O)N1CCN(C(=O)c2c(-c3ccccc3)noc2C)CC1 | 0%
39 | COc1ccc2cc(C#N)c(NC(C)C)nc2c1 | 0%
40 | Cc1[nH]nc2c1C(c1ccc(F)cc1)C1=C(CC(C)(C)CC1=O)N2 (stereo not given) | 11%
